Most compounds without a hit are left out; they make up all but 2.8% or so of the library.
HIF-2a block – HIF-2a reporter inhibitors, primary screen, luminescence, 786-0 RCC cells; 786-0 RCC cells HIF-2a reporter, luciferase luminescence, overnight; inhibition, % at 18.8 µM; actives 0.72% (n = 360,000); AID 624352, 2012;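 active = inhibition of the luminescence signal of 40% or more relative to plate controls, in a single-dose primary screen at 18.75 µM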
Peg3 prom inh – Peg3 promoter-driven luciferase inhibitors, primary screen, cell-based, HeLa, luciferase luminescence; HeLa PEG-Prom luciferase reporter, overnight; inhibition, % at 20 µM; actives 1.7% (n = 360,000);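 active = inhibition of at least 50% at 20 µM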
KKLEB tox – cytotoxicity in KKLEB CF airway cells, primary screen, cytotoxicity control for CF NF-kB inhibitor project, cell-based, uHTS, fluorescence assay plates | activity change (cytotoxicity), % at 5 µM | KKLEB CF airway cells viability, ATPlite luminescence, overnight; active compounds read low; cells stimulated with P. aeruginosa culture filtrate | AID 602141, 2011 | actives 0.36% (n = 360,000);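 active = corrected activity change at or below -50% at 5 µM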
Shn3 inh set2 – reduction of Shn3 3'UTR firefly luciferase signal, primary screen, Schnurri-3 inhibitor project, cell-based, Clone20 osteoblasts, set 2. Clone20 osteoblast Shn3 3'UTR firefly luciferase, 24 h. inhibition, % at 12.5 µM. actives 0.52% (n = 360,000). AID 588674, 2011;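 active = mean inhibition of at least 75% with every replicate also reaching 75%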
CF NFkB block – inhibitors of PAF-induced NF-kB signaling, primary screen, cell-based, GFP fluorescence, uHTS; KKLEB NF-kB-GFP reporter, GFP fluorescence overnight; inhibition, % at 5 µM; actives 0.86% (n = 360,000);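 active = at least 50% inhibition at 5 µM, scaled per plate between neutral and stimulator controls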;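 also: PAF is a Pseudomonas aeruginosa culture filtrate used as stimulus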
MITF TRPM1 inh – inhibitors of MITF-dependent TRPM1 promoter reporter, primary screen, cell-based, SK-MEL-5, single point, luciferase; SK-MEL-5 TRPM1 promoter luciferase, 24 h; inhibition, % at 12.5 µM; actives 0.83% (n = 330,000); AID 488899, 2010;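 active = mean inhibition across replicates of 60% or more, whatever share of single replicates reaches that level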
Large screens that a line does not name were inactive.

O=C(Cn1nnc(-c2ccccc2NC(=O)c2ccccc2)n1)Nc1ccc2c(c1)OCCO2	KKLEB tox -54
COc1cc(Cl)ccc1NC(=O)COc1ccccc1C(=O)N1CCN(c2ccc(O)cc2)CC1	none
CC1=[N+](C)c2c(ccc3cccnc23)C1(C)C	Shn3 inh set2 93
COC(=O)[C@@H]1Cc2c([nH]c3ccccc23)C(C)(C)N1C(=O)CCl	KKLEB tox -62, CF NFkB block 74
Cc1ccc([C@@H]2CC(=O)[C@@H]3CN(S(=O)(=O)c4ccccc4C)[C@H](c4ccc(Cl)cc4)C[C@@H]3N2S(=O)(=O)c2ccc(C)cc2)cc1	Shn3 inh set2 90.6 (no result: MITF TRPM1 inh)
Clc1ccc2c(c1)C(N1CCNCC1)Cc1ccccc1S2 (stereo not drawn)	Peg3 prom inh 104, MITF TRPM1 inh 94
COc1ccccc1C(NC(C)=O)c1cc(Cl)c2cccnc2c1O (stereo not drawn)	Shn3 inh set2 inconclusive
CC(OC(=O)c1ccc2c(=O)n3c(nc2c1)CCC3)C(=O)NC1CCCCC1C (stereo not drawn)	none
O=C(Nc1nc2c(s1)COc1ccccc1-2)c1cccs1	none (no result: MITF TRPM1 inh)
CC(=O)c1sc(NC(=O)CCCOc2ccc(Cl)cc2)nc1C	none
NC(Cc1ccc(C(F)(F)F)cc1)c1csc(Nc2ccc(C(=O)NCc3ccco3)cn2)n1 (stereo not drawn)	Peg3 prom inh 86.2 (no result: MITF TRPM1 inh)
COc1cccc(-c2csc(/C(C#N)=C/Nc3cc4oc5ccccc5c4cc3OC)n2)c1	none
O=C(NCCNC(=O)Oc1cccc2ccccc12)Oc1cccc2ccccc12	Shn3 inh set2 90
COc1ccc2nc3n(c(=O)c2c1)-c1cc2ccccc2cc1C(=O)NC3Cc1ccccc1 (stereo not drawn)	none (no result: MITF TRPM1 inh)
COc1ccc(-c2n[nH]c(C)c2-c2ccc(Cl)cc2)c(O)c1	Peg3 prom inh 62
CC1CCC(C(C)C)C(OCC(O)CNC(C)(C)C)C1 (stereo not drawn)	none
Cc1nn(-c2ccccc2)c(C)c1C(=O)OC(C)C(=O)NC1CCCCC1 (stereo not drawn)	Shn3 inh set2 83
CN(C(=O)c1ccc(NC(=O)Cc2cccc(NC(=O)C3CCCN(C(=O)C4CCCC4)C3)c2)cc1)C1CCCC1 (stereo not drawn)	none
CC(C)Cc1nc2oc3c(NCCCN4CCOCC4)ncnc3c2c2c1CCC2	none
COc1cc(NC(=S)NN2CCN(C)CC2)cc(OC)c1	none
CCN(CC)c1ccc(C(=O)NC(=S)Nc2cc(S(=O)(=O)N3CCOCC3)ccc2-n2cncn2)cc1	KKLEB tox -70.8
CC1=C(C(=O)N2CCCCCC2)CC(CC(=O)NC2CC2)C(=O)N1Cc1ccccc1 (stereo not drawn)	none (no result: MITF TRPM1 inh)
COCC(=O)Nc1ccc(C(C)C)cc1	none
CCCCCCCCCCCCCCCC[N+](C)(C)Cc1ccc(F)cc1	Peg3 prom inh 105.4, Shn3 inh set2 inconclusive
COCOCCn1cc(CN2CCS(=O)(=O)N(Cc3ccc(-c4ccc(Cl)c(Cl)c4)cc3)C(C)C2=O)nn1 (stereo not drawn)	Peg3 prom inh 92.8 (no result: MITF TRPM1 inh)
COc1cc(C(=O)OCC(=O)Nc2ccccc2)cc2c1OCCO2	none (no result: MITF TRPM1 inh)
C[C@@H]1CCCCCCCCC(=O)OCCN(C(=O)OC(C)(C)C)[C@H](C)CCCCCCCCC(=O)OCCN1C(=O)OC(C)(C)C	none
CCCSc1nc(C)cc(C)c1C(N)=O	none
NC(=S)N=Nc1c(O)n(Cc2ccc(Br)cc2)c2ccccc12	KKLEB tox -52
O=C(NC1CCCCC1)C(c1ccccc1)N(C(=O)c1csnn1)C1CCCC1 (stereo not drawn)	none
O=C(O)CN1C(=O)/C(=C\c2cc([N+](=O)[O-])ccc2OCc2ccccc2Cl)SC1=S	none
O=C(NC(=S)Nc1nc2c(s1)CCCC2)c1ccccc1	KKLEB tox -52
Cc1ccc(NC(=O)CSc2nsc(SCC(=O)Nc3ccc(C)cc3C)c2C#N)c(C)c1	Peg3 prom inh 76.8

From PubChem BioAssay
